Only some compounds are listed: those with a hit (about 0.9% of all), similar ones and a draw of the others.
PPARg SRC-1 ag – agonists of human PPARgamma SRC-1 coactivator recruitment; AID 631; PPARgamma-SRC-1 coactivator recruitment biochemical assay; P37231; 0.41% of 200,000 active; activation, % at 8 µM; in the data active = activation above about 19%
Target sequence (P37231 whole entry, looked up): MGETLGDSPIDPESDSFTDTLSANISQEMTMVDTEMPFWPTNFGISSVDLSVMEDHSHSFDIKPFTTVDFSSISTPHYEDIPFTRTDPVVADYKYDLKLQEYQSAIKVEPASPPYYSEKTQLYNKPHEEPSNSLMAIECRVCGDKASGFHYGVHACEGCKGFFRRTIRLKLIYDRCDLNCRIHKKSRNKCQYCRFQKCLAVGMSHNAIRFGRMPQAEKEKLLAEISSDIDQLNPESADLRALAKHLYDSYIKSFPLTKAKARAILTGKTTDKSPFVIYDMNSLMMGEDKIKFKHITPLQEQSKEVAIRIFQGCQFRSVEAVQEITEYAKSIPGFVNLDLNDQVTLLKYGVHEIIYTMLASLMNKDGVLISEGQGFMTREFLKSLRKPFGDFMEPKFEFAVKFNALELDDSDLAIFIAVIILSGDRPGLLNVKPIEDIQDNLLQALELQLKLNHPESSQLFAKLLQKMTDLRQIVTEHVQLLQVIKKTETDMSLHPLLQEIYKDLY
PPARg SRC-2 ag – PPARgamma-driven SRC-2 recruitment agonism | PPARgamma LBD-SRC-2 recruitment, biochemical | activation, % at 8 µM | 0.34% of 200,000 active | AID 1032; in the data active = activation above about 22%
TR-FRET SRC-2 ct – TR-FRET artefact, counter-screen to PPARgamma/SRC-2 agonist assay; active compounds read high; TR-FRET ratio at 8 µM; 0.4% of 200,000 active
PPARg SRC3 recr – PPARgamma-driven SRC-3 recruitment agonism; P37231; biochemical PPARgamma/SRC-3 coactivator recruitment assay; activation, % at 8 µM; 0.26% of 200,000 active; AID 731; in the data active = activation above about 23%
SRC1 TRFRET art – flags TR-FRET format artefacts in PPARgamma SRC-1 recruitment agonist screen; TR-FRET detection artefact counter-screen, emission ratio; active compounds read high; TR-FRET ratio at 8 µM; 0.34% of 99,000 active; in the data active = TR-FRET ratio above about 2300
SRC3 TRFRET art – TR-FRET artefact, counter-screen to PPARgamma/SRC-3 agonist assay; TR-FRET ratio at 8 µM; PPARgamma/SRC-3 format; active compounds read high; 0.39% of 99,000 active
PPARg SRC2 ag – human PPARgamma SRC-2 recruitment agonism, confirmation. shares compounds with PPARg SRC3 recr. biochemical SRC-2 recruitment by PPARgamma. 52% of 790 active. activation, % at 8 µM. AID 1297; in the data active = activation above about 22%
PPARg SRC1 conf – confirmation of agonists of SRC-1 recruitment by human PPARgamma; shares compounds with PPARg SRC3 recr; PPARgamma–SRC-1 coactivator recruitment biochemical assay; activation, % at 8 µM; 43% of 790 active; AID 1300; in the data active = activation above about 20%
PPARg SRC3 conf – human PPARgamma SRC-3 recruitment agonism, confirmation; activation, % at 8 µM; biochemical PPARgamma-SRC-3 coactivator recruitment, agonist mode; shares compounds with PPARg SRC3 recr; AID 1301; 29% of 790 active; in the data active = activation above about 24%
Each line names hits and unclear results; the compound was inactive in the other large screens (follow-up assays come after a bar, where shown). Cut-off read from the data, not from the text of the source, unless noted: active = TR-FRET ratio above about 2000; inactive = the rest.

CC(=O)Sc1nc(-c2ccccc2)[nH]c1S(=O)(=O)c1ccc(C)cc1	PPARg SRC-1 ag 22, PPARg SRC3 recr 37 | PPARg SRC2 ag inactive | PPARg SRC1 conf 21 | PPARg SRC3 conf inactive
COc1cccc(-c2nnc3sc(-c4ccccc4)nn23)c1	none
CC(=O)Nc1c(O)nc(SCC(=O)Nc2cccc(C)c2)[nH]c1=O	none (no result: SRC1 TRFRET art, SRC3 TRFRET art)
Cc1ccc(-c2nc3ccccc3c(=O)n2NC(=S)N(C)C)cc1	none
O=C(CSc1c2c(nc3ccccc13)CCCC2)NCc1ccco1	PPARg SRC-1 ag 21 | PPARg SRC2 ag inactive | PPARg SRC1 conf inactive | PPARg SRC3 conf inactive
Cc1ccc(S(=O)(=O)c2nc(-c3cccs3)oc2SCC(N)=O)cc1	PPARg SRC-2 ag 31 (no result: SRC1 TRFRET art, SRC3 TRFRET art) | PPARg SRC2 ag 32 | PPARg SRC1 conf 32 | PPARg SRC3 conf inactive
Oc1cc2ccccc2cc1-c1n[nH]c(=S)n1Cc1ccco1	PPARg SRC-1 ag 22 | PPARg SRC2 ag inactive | PPARg SRC1 conf inactive | PPARg SRC3 conf inactive
O=C(Nc1nc(=O)c2ccccc2s1)c1ccc(Cl)cc1	PPARg SRC-1 ag 20 (no result: SRC1 TRFRET art, SRC3 TRFRET art) | PPARg SRC2 ag inactive | PPARg SRC1 conf inactive | PPARg SRC3 conf inactive
COCCCNC(=O)CSc1c2c(nc3ccc(Cl)cc13)CCCC2	PPARg SRC-1 ag 31, PPARg SRC-2 ag 28, SRC1 TRFRET art 2727, SRC3 TRFRET art 2277 | PPARg SRC2 ag inactive | PPARg SRC1 conf inactive | PPARg SRC3 conf inactive
O=C(CSc1ncnc2c1oc1ccccc12)NCc1ccco1	PPARg SRC-1 ag 92, PPARg SRC-2 ag 92, TR-FRET SRC-2 ct 3393, PPARg SRC3 recr 107 (no result: SRC1 TRFRET art, SRC3 TRFRET art) | PPARg SRC2 ag 65 | PPARg SRC1 conf 47 | PPARg SRC3 conf 44
CCN(CC(=O)Nc1cccc(C#N)c1)CC(=O)Nc1cccc(OC)c1	none
Cc1cc(C)n(/N=C/c2ccc(C(C)C)cc2)c(=O)c1C#N	none
COc1cc(-c2nc3ccccn3c2/N=C/c2cc(OC)c(O)cc2Cl)ccc1O	none
COc1ccc(-c2oc3ncn4nc(Cc5ccccc5)nc4c3c2-c2ccc(OC)cc2)cc1	PPARg SRC-1 ag 84, PPARg SRC-2 ag 69, TR-FRET SRC-2 ct 4122 (no result: SRC1 TRFRET art, SRC3 TRFRET art) | PPARg SRC2 ag inactive | PPARg SRC1 conf inactive | PPARg SRC3 conf inactive
COc1ccc(S(=O)(=O)N2CCCCCC2)cc1N(C)S(=O)(=O)c1ccc(Cl)cc1	none (no result: SRC1 TRFRET art, SRC3 TRFRET art)
CCn1c(=S)[nH]c2c(c1=O)C(C)(C)Cc1ccccc1-2	PPARg SRC-1 ag 44, PPARg SRC-2 ag 33, TR-FRET SRC-2 ct 2673, PPARg SRC3 recr 28, SRC1 TRFRET art 3374, SRC3 TRFRET art 2752 | PPARg SRC2 ag 36 | PPARg SRC1 conf 23 | PPARg SRC3 conf 25
O=C(CSc1ncnc2c1oc1ccccc12)N1CCCc2ccccc21	PPARg SRC-2 ag 40, TR-FRET SRC-2 ct 1981, PPARg SRC3 recr 39 (no result: SRC1 TRFRET art, SRC3 TRFRET art) | PPARg SRC2 ag 31 | PPARg SRC1 conf 24 | PPARg SRC3 conf inactive
COc1ccc(-n2c(-c3ccco3)n[nH]c2=S)cc1	PPARg SRC-1 ag 22 (no result: SRC1 TRFRET art, SRC3 TRFRET art) | PPARg SRC2 ag inactive | PPARg SRC1 conf inactive | PPARg SRC3 conf inactive
Cc1ccc(C2=NC3(CCCCC3)NC2=S)cc1	none
Cc1ccccc1CSc1nnc(C)c(=O)n1N	none
COc1cc(NC(=O)c2cc3c(=O)n(C)c4ccccc4c3n2C)cc(OC)c1OC	PPARg SRC-1 ag 22, PPARg SRC3 recr 28 (no result: SRC1 TRFRET art, SRC3 TRFRET art) | PPARg SRC2 ag inactive | PPARg SRC1 conf inactive | PPARg SRC3 conf inactive
O=c1c2cc(N3CCOCC3)ccc2[nH]c(=S)n1Cc1ccc(Cl)cc1	none (no result: SRC1 TRFRET art, SRC3 TRFRET art)
Oc1ccc(Cl)cc1CNc1ccc(Br)cn1	PPARg SRC-1 ag 23 (no result: SRC1 TRFRET art, SRC3 TRFRET art) | PPARg SRC2 ag inactive | PPARg SRC1 conf inactive | PPARg SRC3 conf inactive
Cc1nc2ccccc2c(=O)n1N(c1ccccc1)c1ccccc1	none
Cc1ccc(NC(=O)CSc2ncnc3ccccc23)cc1S(=O)(=O)N1CCCCC1	SRC3 TRFRET art 2119
